Screening results (PubChem BioAssay)
RGS4 inh: Inhibitors of Regulator of G Protein Signaling (RGS) 4: qHTS; Transcreener GDP fluorescence polarization, RGS4-accelerated GTP hydrolysis; 390,000 compounds, 0.039% hits; Regulator of G-protein signaling 4 (Homo sapiens), P49798; AID 504845, 2011; Potency, µM (doses to about 114 µM), actives largely listed as inhibitors; active means well fitted curve in the direction sought with a large enough effect; inconclusive means small, poorly fitted or top-dose-only effect, or another doubt; inactive means no such curve, though single readings can be large; an effect the other way counts as inactive or inconclusive; further: nearly all actives have a fitted effect of over 75% in size
Target sequence (P49798 whole entry, looked up): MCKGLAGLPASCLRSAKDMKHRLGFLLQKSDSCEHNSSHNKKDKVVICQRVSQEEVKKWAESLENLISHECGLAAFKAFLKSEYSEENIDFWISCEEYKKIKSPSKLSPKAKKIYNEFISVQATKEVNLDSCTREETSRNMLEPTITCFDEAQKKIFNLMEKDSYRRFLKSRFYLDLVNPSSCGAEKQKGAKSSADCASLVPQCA
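MLSMR compounds (23 nl, pin-transferred) preincubated 10 min at room temperature with a 500nM (2x) first reagent, then RGS4 at 900nM (2x) plus Transcreener GDP mix added; fluorescence polarization (620/688 nm) read before and after 90 min at 30 °C.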
Glioma ERSR ind: qHTS for Inducers of the Endoplasmic Reticulum Stress Response (ERSR) in Human Glioma: qHTS. AID 602332, 2012. Potency, µM, usual class: activators. U87-MG GRP78 promoter luciferase reporter, 16 h. 420,000 compounds, 0.02% hits; active means well fitted curve in the direction sought with a large enough effect; inconclusive means small, poorly fitted or top-dose-only effect, or another doubt; inactive means no such curve, though single readings can be large; an effect the other way counts as inactive or inconclusive; further: series mostly up to about 76 µM; nearly all actives have a fitted effect of over 35% in size
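Stably transfected U87-MG human glioma cells carrying a GRP78-based luminescent sensor were seeded at 1000 cells/well, pin-dosed with compounds and incubated 16 h. Luciferase reagent was then added, and end-point luminescence was read after 10 min at room temperature.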
Six1-Eya2 inh: qHTS Assay for Inhibitors of the Six1/Eya2 Interaction. Homeobox protein SIX1 (Homo sapiens) + Protein phosphatase EYA2 (Homo sapiens), …. AID 651725, 2012. 360,000 compounds, 0.56% hits. AlphaScreen GST-Six1/His-Eya2 binding, biochemical; active compounds read low. activity change, % (no concentration beside the values)
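GST-Six1 + His-Eya2 (5X stock: 250/500 nM); Tris pH 8.0, 300 mM NaCl, 0.05% BSA, 0.02% Tween 20; GSH donor/Ni acceptor beads; 1 h 37 °C dark; AlphaScreen readout.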
CtBP-E1A inh: qHTS Assay for Inhibitors of the CtBP/E1A Interaction; CtBP / adenovirus E1A interaction (AlphaScreen); AlphaScreen GST-E1A/His-CtBP binding, 1536-well; active compounds read low; activity change, % (test concentration not listed); 340,000 compounds, 0.49% hits; AID 651724, 2012
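Protein mix (5X: 125 nM each GST-E1A, His-CtBP) was incubated with pinned compound 2 h at 37 deg C in dark, in 50 mM Tris pH 8.0 buffer with 300 mM NaCl. Glutathione donor and nickel acceptor beads followed; AlphaScreen signal read after 1 h.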
pAkt inh: HTS Assay for Inhibitors of Akt Phophorylation: Primary Screen; AID 651550, 2012; 360,000 compounds, 0.32% hits; activity change, % for hits at 50 µM; Neuro2A IGF-stimulated pAkt S473 HTRF, 20 min; active compounds read low; in the data active means activity change below about -80%; inconclusive means mostly about -51% to -80%
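Single-point screen (50 µM final compound) in Neuro2A cells stimulated 20 min with 6 nM IGF at 37 deg C. After lysis, Ser473-phosphorylated Akt read by HTRF (ex 330 nm, em 615/665 nm) as the 665/615 ratio.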
Each line names hits and unclear results; the compound was inactive in the other large screens; ! = a repeat was not active. In the library only some 0.88% were active in any assay of this set; here they are far more common. Unless noted, no stated cut-off is given here; in the data, active means activity change below about -65%; inconclusive means mostly about -30% to -63%; inactive means weaker than that.

O=C(NC(=S)Nc1ccc(N2CCCCC2)cc1)c1cccs1	RGS4 inh inconclusive, Six1-Eya2 inh -67, CtBP-E1A inh inconclusive
O=C(CSc1cccc2cccnc12)Nc1cc(C(=O)O)cc(C(=O)O)c1	Six1-Eya2 inh inconclusive, CtBP-E1A inh -83
COc1ccc(-c2nnc3c4ccccc4c(C)nn23)cc1S(=O)(=O)N1CCN(CCO)CC1	Six1-Eya2 inh -71, CtBP-E1A inh -82
Cc1c(C)c(C)c(/C=C/c2ccnc3ccccc23)c(C)c1C	none (no result: RGS4 inh, Six1-Eya2 inh, CtBP-E1A inh, pAkt inh)
Cc1nc(Cl)cc(N/N=C/c2ccc(O)cc2O)n1	Six1-Eya2 inh -67, CtBP-E1A inh -81
O=C(Nc1ccc(N2CCCC2)cc1)c1ccccc1F	CtBP-E1A inh inconclusive, pAkt inh -85%
O=C(N/N=C/c1cn(Cc2cccc(F)c2)c2ccccc12)c1cc(O)cc(O)c1	Glioma ERSR ind inconclusive, Six1-Eya2 inh -75, CtBP-E1A inh -72
COc1cccc(C(=O)N2CCCC(c3nc(SCCN4CCOCC4)ncc3C)C2)c1 (stereo not given)	none (no result: RGS4 inh, Six1-Eya2 inh, CtBP-E1A inh, pAkt inh)
CC(N)c1csc(Nc2ncccn2)n1 (stereo not given)	Six1-Eya2 inh -84, CtBP-E1A inh -88 (no result: RGS4 inh)
COc1ccc(/C=N/Nc2cc(C)nc(-n3nc(C)cc3C)n2)cc1	none
NNC(=O)CSc1cccc2cccnc12	none
COc1ccccc1NCCC(=O)O	none
COc1cc([N+](=O)[O-])cc(/C=N/NC(=O)Cn2nccc2C)c1O	Six1-Eya2 inh -88.5, CtBP-E1A inh -93.9
Cc1ccc(S(=O)(=O)Nc2cccc3ncccc23)s1	Glioma ERSR ind inconclusive, Six1-Eya2 inh -86, CtBP-E1A inh -81
Cn1c(SCCOc2ccccc2)nnc1-c1ccc(NC(=O)CCc2ccccc2)cc1	none (no result: RGS4 inh, Six1-Eya2 inh, CtBP-E1A inh, pAkt inh)
CCCCC/C=C\C\C=C/C=C/C=C/[C@@H](SC[C@H](N)C(=O)NCC(=O)O)[C@@H](O)CCCC(=O)O	RGS4 inh 26.7µM (no result: Six1-Eya2 inh, CtBP-E1A inh, pAkt inh)
COc1cc2c(C#N)c(N3CCCC3)nc(N)c2c(N)n1	RGS4 inh inconclusive, CtBP-E1A inh -73.2!
COCCCNC(=S)NNC(=O)c1csc(C)n1	Six1-Eya2 inh -78 (no result: CtBP-E1A inh)
O=C(c1ccccc1)c1ccccn1	none
CCCCC/C=C\C/C=C\C/C=C\C=C\[C@@H](O)CCCC(=O)O	none (no result: RGS4 inh, Six1-Eya2 inh, CtBP-E1A inh, pAkt inh)
S=C(Nc1ccccc1)Nc1ccccn1	none (no result: RGS4 inh)
Cc1ccc(C)c(C(=O)N2CCC(C3(c4ccccn4)NC(=O)N(CC4CCCO4)C3=O)CC2)c1 (stereo not given)	none (no result: RGS4 inh, Six1-Eya2 inh, CtBP-E1A inh, pAkt inh)
Cc1ccc(C(C)CCN2CCOc3ccc(CN4CCOCC4)cc3C2)o1 (stereo not given)	none (no result: RGS4 inh, Six1-Eya2 inh, CtBP-E1A inh, pAkt inh)
c1ccc(N=NC2=NN(c3ccccc3)CS2)cc1	Six1-Eya2 inh -76.9, CtBP-E1A inh inconclusive (no result: RGS4 inh)
Cc1nn(-c2nc(-c3ccc(F)cc3)cc(C(F)(F)F)n2)c(C)c1Cl	none (no result: Six1-Eya2 inh, CtBP-E1A inh, pAkt inh)
O=C(OCC(=O)N1CCN(c2ccccc2)CC1)c1ccncc1	none
CCN1C(=O)CC(N2CCC(Nc3ccc(OC)cc3)CC2)C1=O (stereo not given)	pAkt inh -106.0%
COc1ccc2nc(NC(=O)Cn3cnc4c(=O)n(C)c(=O)n(C)c43)sc2c1	Six1-Eya2 inh inconclusive, CtBP-E1A inh inconclusive
O=C1CC[C@@H](C(=O)NCC2Cc3cc(Cl)cc(-c4ccc5[nH]ccc5c4)c3O2)N1 (stereo not given in full)	none (no result: RGS4 inh, Six1-Eya2 inh, CtBP-E1A inh, pAkt inh)
COCCCNC(=S)NNC(=O)c1ccc(C(C)(C)C)cc1	none (no result: CtBP-E1A inh)
Cc1nn2c(-c3ccco3)nnc2c2ccccc12	none (no result: pAkt inh)
Cc1[nH]n(-c2ccccc2)c(=O)c1N=Nc1ccccc1O	Glioma ERSR ind inconclusive, Six1-Eya2 inh -87, CtBP-E1A inh -81
